From PubChem BioAssay (NCI)
This is part of a sample that, as a whole, favours compounds with a hit. Of some 83,000 tested, about 20% had one in any assay.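 In brief: 96-well plates, 48 h treatment, single concentration, percent growth endpoint.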 Values without a mark were called inactive. Active and inactive are the calls of the source. How the source made its calls: active means growth percent below 10; inactive means the rest.

Legend:
Test in all cases: NCI-60 one-dose screen, 48 h (100 = growth as untreated, 0 = no growth, -100 = all killed)
Conditions in all cases: 10 µM unless noted
DU-145 prostate = tested on: DU-145 prostate
K-562 leukemia = tested on: K-562 leukemia
MALME-3M melanoma = tested on: MALME-3M melanoma
MDA-MB-231 breast = tested on: MDA-MB-231 breast
RXF 393 renal = tested on: RXF 393 renal
SF-268 CNS = tested on: SF-268 CNS
SF-295 CNS = tested on: SF-295 CNS
SF-539 CNS = tested on: SF-539 CNS
UACC-257 melanoma = tested on: UACC-257 melanoma
M14 melanoma = tested on: M14 melanoma

| Structure (SMILES) | growth (DU-145 prostate) | growth (K-562 leukemia) | growth (MALME-3M melanoma) | growth (MDA-MB-231 breast) | growth (RXF 393 renal) | growth (SF-268 CNS) | growth (SF-295 CNS) | growth (SF-539 CNS) | growth (UACC-257 melanoma) | growth (M14 melanoma) |
| --- | --- | --- | --- | --- | --- | --- | --- | --- | --- | --- |
| O=C(Nc1ccc(-n2cc(-c3ccncc3)c(-c3ccc(Cl)c(O)c3)n2)cc1)Nc1ccc(Cl)c(C(F)(F)F)c1 | 23.2% | 8.1% (active) | -13.6% (active) | -24.8% (active) | -47.8% (active) | 23.3% | -44.5% (active) | 2.77% (active) | -9.1% (active) | -58.6% (active) |
| CN1CCN(Cc2ccc(NC(=O)c3ccc(C#Cc4c(N)ncc5ccc(F)cc45)cc3)cc2C(F)(F)F)CC1 | -46.5% (active) | -44.5% (active) | -88.1% (active) | -72.5% (active) | -43.5% (active) | -21.1% (active) | -56.7% (active) | -90% (active) | -58.5% (active) | -89.2% (active) |
| CC1CCCCC[N+]12CCCC2 (stereo not given) | 105% | 107% | 100% | 99% | 92% | 109% | 92.2% | 104% | 104% | 102% |
| Nc1nc2c(c3ncncc13)C(c1cccc(C(F)(F)F)c1)Cc1ncncc1-2 (stereo not given) | 15.6% | 16.9% | 66.2% | 45% | 6.31% (active) | 45.8% | 11.9% | -26.6% (active) | 67.9% | 11.4% |
| CCCCCCCCCCCCCCCCNC(=S)N/N=C/c1ccc(OC)cc1 | 104% | 105% | 103% | 95.1% | 92% | 107% | 84.9% | 91.7% | 99.3% | 96.1% |
| C/C=C(/C)C(=O)OC1C=C(CO)C(=O)C(OC(=O)C(C)(O)C(C)Cl)C1C(C)C (stereo not given) | 3.58% (active) | 1.56% (active) | -76.6% (active) | -5.1% (active) | -63.6% (active) | 10.4% | -41.4% (active) | -43.7% (active) | -19.7% (active) | -56.4% (active) |
| O=CN/N=C/c1ccc(Cl)c([N+](=O)[O-])c1 | 24.5% | 15.4% | 30% | 43.9% | 40.1% | 21.5% | 3.88% (active) | 22.2% | 18.2% | 29% |
| O=C(O)CS(=O)c1ccc(Cl)cc1 (stereo not given) | 109% | 81.8% | 99.8% | 118% | 103% | 109% | 94.9% | 106% | 99.3% | 102% |
| CC(C)OC(=O)c1ccc2n1CCCc1cnc(Nc3ccccc3)nc1-2 | 87.2% | 43.6% | 55.4% | 78% | 91.2% | 94.4% | 76.1% | 86.1% | 82.8% | 89.6% |
| O=C(OCC1CC2(Cl)C(Cl)=C(Cl)C1(Cl)C2(Cl)Cl)C1C(C(=O)OCC2CC3(Cl)C(Cl)=C(Cl)C2(Cl)C3(Cl)Cl)C2(Cl)C(Cl)=C(Cl)C1(Cl)C2(Cl)Cl (stereo not given) | 97.4% | 94.7% | 98.6% | 109% | 104% | 100% | 94.8% | 97.9% | 113% | 98.5% |
| N=C(N)c1ccc(-c2ccc(-c3ccc(F)cc3)s2)cc1 | -92.9% (active) | -62.9% (active) | -75.6% (active) | -86.8% (active) | -98.4% (active) | -79.9% (active) | -94.1% (active) | -95.4% (active) | -79.5% (active) | -83.1% (active) |
| CC(=O)/C(=C/c1ccc(-c2ccccc2)cc1)C(=O)c1ccccc1 | 87.1% | 64.2% | 89.3% | 92.5% | 90.6% | 85.9% | 92.3% | 85.1% | 80.2% | 79.8% |
| Oc1ccccc1/C=N/N=C\c1ccccc1Cl | 99.5% | 77.1% | 103% | 72.6% | 97.3% | 91.9% | 98.7% | 105% | 104% | 91% |
| Clc1ccc(N/N=C/c2ccccn2)nc1 | 19.2% | 10.8% | 1.36% (active) | 34.5% | 16.2% | 6.56% (active) | 1.61% (active) | 1.62% (active) | 1.06% (active) | -25.7% (active) |
